# HEK293 tox – HEK 293 cell cytotoxicity; HEK 293 viability, ATP luminescence (CellTiter-Glo), 48-72 h; Potency, µM (series often up to 115 µM), for the others: at the highest dose activity change, negative = cytotoxicity, hits mostly inhibitors; 94,000 compounds, 6.6% hits; further: nearly all actives have a fitted effect of over 60% in size
#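 qHTS cytotoxicity; HEK 293, 250 cells/well; compound pinned; 48 or 72 hr, 37 degree Celsius, 5% CO2, 95% humidity; CellTiter-Glo, 10 min RT; luminescence (ATP).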
# FLuc inh – Photinus pyralis luciferase inhibition. P08659. purified P. pyralis luciferase, luminescence, biochemical. Potency, µM (titrated, usually from 115 µM), actives largely listed as inhibitors. 76,000 compounds, 2.5% hits. AID 1347043; further: nearly all actives have a fitted effect of over 65% in size
#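 FLuc 10nM, D-luciferin 10uM, ATP 10uM, Mg acetate 10mM, Tris acetate pH 7.5, Tween/BSA; cpd qHTS; enzyme added last; CCD luminescence.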
# 3T3 cytotox – NIH 3T3 cell cytotoxicity; NIH 3T3 viability, CellTiter-Glo ATP luminescence, 48-72 h; Potency, µM (series often up to 96.7 µM), inactives show top-dose activity change, negative = cytotoxicity, hits mostly inhibitors; 94,000 compounds, 4.3% hits; AID 1345082; further: nearly all actives have a fitted effect of over 55% in size
#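 First NIH 3T3 cells are plated at 400 cells/well; next compound is pinned in; then plates incubate 48 or 72 hr at 37 °C; finally CellTiter-Glo is added and luminescence read after 10 min.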
# NPR1 antag – blocks ANP-stimulated signaling of human Npr1 receptor; HEK293 hNpr1 GloSensor cGMP, ANP-stimulated luminescence; Potency, µM (top dose mostly 46.3 µM), for the others: at the top dose activity change, negative = inhibition, most hits filed as inhibitors; 76,000 compounds, 1.6% hits; AID 1347048; calls by dose curve; further: nearly all actives have a fitted effect of over 60% in size
#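 Compound pre-incubated 30 min at room temperature on GloSensor-loaded HEK293 cells stably carrying hNpr1 and the pGS-40F cGMP biosensor. Stimulation uses hNppA at 0.1 nM final; luminescence is taken at baseline and 20 min post-agonist.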
# GPT2 inh – GPT2 alanine aminotransferase inhibition; Q8TD30; Recombinant GPT2, coupled pyruvate oxidase/HRP Amplex Red fluorescence; Potency, µM (titrated, usually from 57.7 µM), inactives show at the top dose activity change, negative = inhibition, hits mostly inhibitors; 100,000 compounds, 0.25% hits; AID 1671188; further: nearly all actives have a fitted effect of over 60% in size
#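 GPT2 10ng/uL, a-KG 250uM, L-Ala 2mM, HEPES pH7.5 + 0.0001% Tween; 30 min RT. Then Amplex mix (PO/HRP/ThPP), 30 min RT dark, fluorescence. AOA 50uM used as positive control.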
# * marks the source's active call; other numbers are inactive results; i = inactive; u = inconclusive; x = no result given; [ ] = another dose, or the depositor's remark. Rows were chosen to be rich in hits. Some 10% of all compounds tested hit in one or more screens of this group. Unless noted, the call rests on the fitted dose curve; in most records, active means well fitted curve in the direction sought with a large enough effect; inconclusive means small, poorly fitted or top-dose-only effect, or another doubt; inactive means no such curve, though single readings can be large; an effect the other way counts as inactive or inconclusive. On the % scale 0 is the no-effect control and ±100 the full control effect; potency means the concentration at half of the fitted maximal effect.
SMILES,HEK293 tox,FLuc inh,3T3 cytotox,NPR1 antag,GPT2 inh
Cc1nc(-c2ccccc2Br)cc([C@H]2CN3CC[C@H]2C[C@@H]3CNC(=O)Nc2ccc(Cl)cc2)n1,22.4µM*,i,35.5µM*,-5.6%,1.1%
COc1cc2c(cc1OCc1ccccc1)NC(=O)C21CCN(Cc2ccncc2)CC1,u,i,u,u,1.4%[88.5 µM]
COc1cc2c(cc1-c1ccc(N3CCN(C)CC3)nc1)NC(=O)C21CCN(C(C)=O)CC1,-9.5%,i,u,0.5%,u
COc1cc2c(cc1OCc1ccccc1)NC(=O)C21CCN(c2ncccn2)CC1,u,i,u,-26.6%[70.6 µM],1.0%[88.5 µM]
COc1cc2c(cc1OCc1ccccc1)NC(=O)C21CCN(Cc2ccccc2)CC1,31.6µM*,i,31.6µM*,-25.2%[70.6 µM],1.3%[88.5 µM]
Cc1ncc2c(c1CNCC1(O)CNCCOC1)CCNC2 (configuration not stated),-1.4%,i,i,8.7%,-4.4%[11.5 µM]
COc1cc2c(cc1OCC1CC1)NC(=O)C21CCN(C(C)=O)CC1,-0.8%[172 µM],i,u,2.6%[70.6 µM],1.9%[88.5 µM]
CC(=O)c1ccc(NC(=O)OC[C@H]2C[C@@H]3CCN2C[C@@H]3c2cc(C3CCCC3)nc(-c3ccncc3)n2)cc1,31.6µM*,i,22.4µM*,-16.6%,u
O=C(NCc1ccccc1)[C@H]1CN2CCC1C[C@@H]2Cn1cc(-c2ccccc2)nn1 (some centres not stated),-27.9%[172 µM],i,-17.1%[174 µM],-0.6%[70.6 µM],i
COc1cc2c(cc1OCC1CC1)NC(=O)C21CCN(c2nc(C)cc(C)n2)CC1,u,i,u,5.1%[70.6 µM],3.0%[88.5 µM]
O=C1N(c2ccccn2)C[C@H]2CN(Cc3ccc(F)cc3)CCN12,-25.6%[172 µM],25.1µM*,-29.5%[138 µM],-18.0%[70.6 µM],i
CC(C)NC(=O)OC[C@H]1C[C@@H]2CCN1C[C@@H]2c1cc(C2CCCC2)nc(-c2ccncc2)n1,22.4µM*,i,28.2µM*,-22.6%,i
Cc1nc(-c2ccccc2Br)cc([C@H]2CN3CC[C@H]2C[C@@H]3CNC(=O)Nc2cccc(C#N)c2)n1,22.4µM*,i,28.2µM*,-4.6%,-10.3%
CC(C)(CC(=O)O)CC(=O)N1C[C@@H]2C[C@H](C1)c1ccc(-c3cccc(C#N)c3)c(=O)n1C2,3.3%[172 µM],i,-0.6%[174 µM],0.7%[70.6 µM],i
CCc1cnc(N2CCC3(CC2)C(=O)Nc2cc(OCC4CC4)c(OC)cc23)nc1,112µM*,i,100µM*,6.5%[70.6 µM],3.6%[88.5 µM]
COc1cc2c(cc1OC1CCCC1)NC(=O)C21CCN(C(=O)c2cccc(C#N)c2)CC1,u,i,22.4µM*,-9.6%,-9.1%
COc1cncc(-c2cc3c(cc2OC)C2(CCN(C(C)=O)CC2)C(=O)N3)c1,-14.5%[172 µM],i,31.6µM*,-0.1%[70.6 µM],2.6%[88.5 µM]
COc1cncc(CN2CCC3(CC2)C(=O)Nc2cc(Oc4ccccc4)c(OC)cc23)c1,35.5µM*,i,u,-26.5%,-1.1%
Cc1nc(-c2ccc(F)cc2)cc([C@H]2CN3CC[C@H]2C[C@@H]3CNC(=O)c2ccco2)n1,u,i,100µM*,7.9%[70.6 µM],-6.2%[88.5 µM]
Cc1nc(-c2ccc(F)cc2)cc([C@H]2CN3CC[C@H]2C[C@@H]3CNC(=O)Nc2cccc(C#N)c2)n1,u,i,22.4µM*,-15.0%,-9.8%
COc1cc2c(cc1OCC1CC1)NC(=O)C21CCN(c2ncc(C(C)C)cn2)CC1,100µM*,i,79.4µM*,6.1%[70.6 µM],u
Cc1nc(-c2ccco2)cc([C@H]2CN3CC[C@H]2C[C@@H]3CNCC2CCCCC2)n1,112µM*,i,89.1µM*,-20.7%[70.6 µM],-25.1%[88.5 µM]
Cc1nc(-c2ccc(F)cc2)cc([C@H]2CN3CC[C@H]2C[C@@H]3CNC(=O)NCc2ccccc2)n1,u,i,u,1.7%,3.7%
Cc1nc(-c2ccc(C(F)(F)F)cc2)cc([C@H]2CN3CC[C@H]2C[C@@H]3CNC(=O)C(C)(C)C)n1,39.8µM*,i,20µM*,-0.4%,i
Cc1nc(-c2ccc(C(F)(F)F)cc2)cc([C@H]2CN3CC[C@H]2C[C@@H]3CNC(=O)N2CCOCC2)n1,u,i,u,2.5%,-12.4%
SMILES,HEK293 tox,FLuc inh,3T3 cytotox,NPR1 antag,GPT2 inh
O=C(Nc1cccc(C(F)(F)F)c1)OC[C@H]1C[C@@H]2CCN1C[C@@H]2c1cc(C2CCCC2)nc(-c2ccncc2)n1,3.98µM*,i,u,u,4.6%
COc1cc2c(cc1OCc1ccccc1)NC(=O)C21CCN(C(C)=O)CC1,u,u,39.8µM*,-3.0%[70.6 µM],-21.3%[88.5 µM]
O=C(Cc1ccc(F)cc1F)N1CCN(Cc2ccccc2)CC(O)C1 (configuration not stated),u,i,i,8.5%,-0.3%
Cc1nc(-c2ccccc2)cc([C@H]2CN3CC[C@H]2C[C@@H]3CNC(=O)N2CCOCC2)n1,u,i,89.1µM*,4.5%[70.6 µM],0.2%[88.5 µM]
COc1cc2c(cc1Oc1ccccc1)NC(=O)C21CCN(Cc2ccccc2)CC1,28.2µM*,i,28.2µM*,u,u
COC1CC(OC2CCC3(C)C(=CCC4C3CCC3(C)C(C(C)OC5OC(COC6OC(CO)C(O)C(O)C6O)C(O)C(O)C5O)CCC43O)C2)OC(C)C1OC1OC(C)C(O)C(OC)C1O (configuration not stated),x,x,x,x,i
COc1cc2c(cc1OCc1ccccc1)NC(=O)C21CCN(Cc2c(C)noc2C)CC1,25.1µM*,u,u,u,-20.7%
CCc1cnc(N2CCC3(CC2)C(=O)Nc2cc(OCc4ccccc4)c(OC)cc23)nc1,u,i,u,-0.9%,u
COc1cc2c(cc1Oc1ccccc1)NC(=O)C21CCN(c2ncccn2)CC1,u,i,79.4µM*,-30.3%[70.6 µM],1.2%[88.5 µM]
COc1cc2c(cc1OCc1ccccc1)NC(=O)C21CCN(c2ccnc(C)n2)CC1,28.2µM*,u,u,u,3.6%[88.5 µM]
Cc1cc(NCCc2c[nH]c(=O)[nH]c2=O)n2nccc2n1,-0.8%,i,-14.8%,1.1%,-8.4%
CC(=O)c1cccc(NC(=O)OC[C@H]2C[C@@H]3CCN2C[C@@H]3c2cc(C3CCCC3)nc(C)n2)c1,14.1µM*,i,u,-7.7%,0.5%
O=C(Nc1ccc2n(c1=O)C[C@H]1C[C@@H]2CN(C(=O)NC2CCCCC2)C1)c1ccco1,-13.2%[172 µM],i,89.1µM*,1.9%[70.6 µM],1.7%[88.5 µM]
COc1cc2c(cc1OC1CCCC1)NC(=O)C21CCN(C(=O)c2cccc(O)c2)CC1,79.4µM*,i,u,-22.1%[70.6 µM],-4.5%[88.5 µM]
Cn1cc(CN2CCOC[C@H](O)C2)c2ccccc21,63.1µM*,i,89.1µM*,3.8%[70.6 µM],-9.1%[88.5 µM]
